Measured values as given in PubChem BioAssay (EPA / NIEHS).
Values joined by “and” are separate entries in the source; they are usually repeats but may differ in a detail not shown here. Identical values can stand only once. Results filed as inconclusive are left out. Active and inactive are the calls of the source. The calls were made as follows: active = hit-call score of the fitted dose curve at least 0.9, where 1 is the maximum; inconclusive = response in the unintended direction; inactive = score below 0.9.

Columns and labels:
[1] = TOX21_p53_BLA_p2_viability: Viability Assessment in the Tox21 HCT-116 p53 Agonism Beta-lactamase Assay, Phase 2 (AID 2283591);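 also: actives lower the ATP signal meaning cytotoxicity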
In short: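 HCT-116 p53-bla cells (4000/well) rested 5 h at 37C, then received compounds in DMSO (217-fold dilution) for 16 h at 37C, 5% CO2. After the CCF4 read, CellTiter-Glo was added; ATP luminescence was read after 30 min at room temperature.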

[2] = target: Cellular tumor antigen p53 (Homo sapiens) (UniProt P04637); experiment: TOX21_p53_BLA_p2_ratio: Tox21 HCT-116 p53 Agonism Beta-lactamase Assay, Ratio, Phase 2 (AID 2283592)
Chain of Cellular tumor antigen p53 (Homo sapiens) (P04637 whole entry, looked up): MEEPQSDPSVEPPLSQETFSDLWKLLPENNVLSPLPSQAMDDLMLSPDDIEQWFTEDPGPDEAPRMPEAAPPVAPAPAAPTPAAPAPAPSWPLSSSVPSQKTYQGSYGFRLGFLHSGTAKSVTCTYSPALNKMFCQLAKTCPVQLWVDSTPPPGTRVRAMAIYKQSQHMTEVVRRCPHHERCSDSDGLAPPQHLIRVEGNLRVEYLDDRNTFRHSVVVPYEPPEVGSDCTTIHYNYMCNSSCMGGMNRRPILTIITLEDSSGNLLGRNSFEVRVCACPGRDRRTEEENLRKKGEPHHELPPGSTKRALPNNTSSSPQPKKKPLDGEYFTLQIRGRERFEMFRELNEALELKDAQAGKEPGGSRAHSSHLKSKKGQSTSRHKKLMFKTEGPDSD
In short: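 Gain-of-signal p53 agonism was scored from the beta-lactamase FRET ratio (460/530 nm, 405 nm excitation) in HCT116 cells treated 16 h at 37C, 5% CO2, with DMSO serving as negative control and baseline.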

[3] = TOX21_p53_BLA_p3_viability: Viability Assessment in the Tox21 HCT-116 p53 Agonism Beta-lactamase Assay, Phase 3 (AID 2283593)
In short: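 HCT-116 cells (4000/well) rested 5 h at 37C, then got DMSO compounds by pin tool (217-fold dilution) for 16 h at 37C, 5% CO2. After the bla read, CellTiter-Glo was added and luminescence read at 30 min, room temperature.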

[4] = target: Cellular tumor antigen p53 (Homo sapiens) (UniProt P04637); experiment: TOX21_p53_BLA_p3_ratio: Tox21 HCT-116 p53 Agonism Beta-lactamase Assay, Ratio, Phase 3 (AID 2283596)
In short: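 HCT116 p53-bla cells (4000/well) given compound in DMSO (217-fold dilution) after 5 h, incubated 16 h at 37C. CCF4-AM substrate 2 h at room temperature; 460/530 nm emission ratio, gain fitted against DMSO.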

[5] = TOX21_p53_BLA_p4_viability: Viability Assessment in the Tox21 HCT-116 p53 Agonism Beta-lactamase Assay, Phase 4 (AID 2283597);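 also: hits lower the luminescence signal meaning cytotoxicity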
In short: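 Following a 16 h exposure at 37C, the treated HCT116 wells were first read for the FRET ratio. They were then lysed with CellTiter-Glo, and ATP luminescence was recorded after 30 min at room temperature.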

[6] = target: Cellular tumor antigen p53 (Homo sapiens) (UniProt P04637); experiment: TOX21_p53_BLA_p5_ratio: Tox21 HCT-116 p53 Agonism Beta-lactamase Assay, Ratio, Phase 5 (AID 2283599)
In short: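 HCT-116 cells carrying a p53-inducible beta-lactamase reporter were seeded at 4000 cells/well and dosed after 5 h with compound in DMSO (217-fold dilution). After 16 h at 37C, CCF4-AM substrate was added for 2 h, and the 460/530 nm emission ratio was scored as gain-of-signal versus DMSO.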

[7] = TOX21_p53_BLA_p5_viability: Viability Assessment in the Tox21 HCT-116 p53 Agonism Beta-lactamase Assay, Phase 5 (AID 2283600)
In short: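 After the 460/530 nm beta-lactamase measurement, the wells received an ATP-detection luciferase reagent; signal was read 30 min later at RT. Compound treatment lasted 16 h on cells pre-incubated 5 h post-seeding.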

[8] = target: Cellular tumor antigen p53 (Homo sapiens) (UniProt P04637); experiment: TOX21_p53_BLA_p4_ratio: Tox21 HCT-116 p53 Agonism Beta-lactamase Assay, Ratio, Phase 4 (AID 2283601)
In short: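 HCT116 cells carrying an inducible beta-lactamase reporter were plated at 4000 cells/well, rested 5 h, then exposed to compounds in DMSO (217-fold dilution) for 16 h at 37C. CCF4-AM substrate was loaded 2 h at room temperature; 460/530 nm emission ratio scored gain-of-signal versus DMSO.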

[9] = TOX21_PR_BLA_Followup_Agonist_viability: Viability Assessment in the Tox21 HEK293 Progesterone Receptor (PR) Agonism Beta-lactamase Follow-Up Assay (AID 2283935);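 also: signal loss means lower viability so actives are cytotoxic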
In short: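 PR-UAS-bla HEK293T cells in 2% charcoal-stripped FBS medium, plated 6 hr before compound addition, exposed 16 hr at 37C. Viability read by CellTiter-Glo ATP luminescence after 30 min at room temperature, in the same wells as the beta-lactamase readout.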

[10] = TOX21_PR_BLA_Followup_Antagonist_viability: Viability Assessment in the Tox21 HEK293 Progesterone Receptor (PR) Antagonism Beta-lactamase Follow-Up Assay (AID 2283936);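 also: hits lower the luminescence signal meaning cytotoxicity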
In short: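 PR-UAS-bla HEK293T cells (3,000/well, 2% charcoal-stripped FBS) given compound plus R5020 agonist, 16 h at 37C. CellTiter-Glo added after bla read, 30 min at room temperature; luminescence loss indicates cytotoxicity.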

PGR (gene 5241) = PGR (gene 5241) (UniProt P06401); experiment: TOX21_PR_LUC_Followup_Antagonist: Tox21 HEK293 Progesterone Receptor (PR) Antagonism Luciferase Follow-Up Assay (AID 2283938);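 also: curve fitted upward as signal gain over DMSO baseline despite antagonist label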
Chain of PGR (gene 5241) (P06401 whole entry, looked up): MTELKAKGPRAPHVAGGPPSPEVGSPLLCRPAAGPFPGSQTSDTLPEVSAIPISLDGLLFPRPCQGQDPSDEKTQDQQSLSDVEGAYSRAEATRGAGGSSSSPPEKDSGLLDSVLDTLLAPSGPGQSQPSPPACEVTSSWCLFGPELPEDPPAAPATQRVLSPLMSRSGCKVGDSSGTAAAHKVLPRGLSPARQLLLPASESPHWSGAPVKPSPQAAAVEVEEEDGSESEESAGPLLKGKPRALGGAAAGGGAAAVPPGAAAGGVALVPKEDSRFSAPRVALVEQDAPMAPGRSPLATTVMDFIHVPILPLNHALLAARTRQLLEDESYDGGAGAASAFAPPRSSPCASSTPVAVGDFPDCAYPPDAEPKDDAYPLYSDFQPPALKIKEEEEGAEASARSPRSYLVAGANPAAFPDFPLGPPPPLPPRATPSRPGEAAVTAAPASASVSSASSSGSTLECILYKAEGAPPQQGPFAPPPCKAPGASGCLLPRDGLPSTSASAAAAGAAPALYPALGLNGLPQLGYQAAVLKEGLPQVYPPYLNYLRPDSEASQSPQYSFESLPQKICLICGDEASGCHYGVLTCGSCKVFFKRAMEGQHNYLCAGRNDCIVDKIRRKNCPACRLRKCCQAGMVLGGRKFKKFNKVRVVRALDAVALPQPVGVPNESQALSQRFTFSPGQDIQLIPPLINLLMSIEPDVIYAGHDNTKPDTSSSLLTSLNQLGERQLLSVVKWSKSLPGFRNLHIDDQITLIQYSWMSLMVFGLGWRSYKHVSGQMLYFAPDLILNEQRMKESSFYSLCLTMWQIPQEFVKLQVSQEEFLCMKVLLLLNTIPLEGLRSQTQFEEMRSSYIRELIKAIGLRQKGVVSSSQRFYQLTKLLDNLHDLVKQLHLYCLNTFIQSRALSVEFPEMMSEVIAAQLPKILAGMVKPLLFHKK
In short: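 Luminescence from ONE-Glo was measured 30 min after reagent addition, following 16 h exposure of HEK293-PR-A-luc cells (3,000/well, plated 5 h earlier) to DMSO-dissolved compounds at 37C; DMSO served as baseline.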

[11] = TOX21_PR_LUC_Followup_Antagonist_viability: Viability Assessment in the Tox21 HEK293 Progesterone Receptor (PR) Antagonism Luciferase Follow-Up Assay (AID 2283940)
In short: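 HEK293-PR-A-luc cells kept in charcoal-stripped FBS medium were plated 5 h before compound addition, then exposed 16 h at 37C; viability read as cellular ATP by luciferase luminescence, loss of signal indicating cytotoxicity.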

[12] = TOX21_PR_LUC_Followup_Agonist_viability: Viability Assessment in the Tox21 HEK293 Progesterone Receptor (PR) Agonism Luciferase Follow-Up Assay (AID 2283941);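 also: loss of signal means cytotoxicity so actives lower viability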
In short: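 HEK293-PR-A-luc cells, kept in 10% charcoal-stripped FBS medium, were treated with compounds for 16 h at 37C. Viability read as cellular ATP by luciferase-coupled luminescence; loss of signal indicates cytotoxicity.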

Measured: AC50

CCCCCCCC/C=C\CCCCCCCCOCCO
active: [1] 72.5 µM | [2] 96.6 µM | [3] 29.2 µM | [4] 80.3 µM | [5] 72.6 µM | [6] 56.2 µM | [7] 21.1 µM | [8] 105 µM

NC(=O)n1c(O)c(C(=O)c2cccs2)c2cc(Cl)ccc21
inactive: [1] | [3] | [5] | [7] | [8] | [9] | [10] | [11] | [12]
active: [2] 26.9 µM | [4] 20.4 µM | [6] 34.4 µM | PGR (gene 5241) 17.3 µM

COC(=O)C1=C(C)NC(COC(N)=O)=C(C(=O)OC(C)C)C1c1cccc(Cl)c1Cl (configuration not stated)
inactive: [1] | [3] | [4] | [7] | [9] | [10] | [11] | [12]
active: [2] 33.5 µM | [5] 35.2 µM | [6] 25.5 µM | [8] 28.8 µM | PGR (gene 5241) 7.88 µM

CC(=O)Oc1ccc2c(c1)CC[C@@H]1[C@@H]2CC[C@]2(C)[C@@H](O)CC[C@@H]12
active: PGR (gene 5241) 0.449 µM
inactive: [1] | [2] | [3] | [4] | [5] | [6] | [7] | [8] | [9] | [10]

N=C(N)c1ccc(OCCCOc2ccc(C(=N)N)cc2Br)c(Br)c1
inactive: [1] | [2] | [3] | [4] | [5] | [6] | [7] | [8]

CC(C)C[C@H](NC(=O)[C@H](Cc1ccccc1)NC(=O)c1cnccn1)B(O)O
active: [1] 283 nM and 357 nM | [2] 9.74 nM and 12.9 nM | [3] 318 nM and 262 nM | [4] 10.5 nM and 14.1 nM | [5] 128 nM and 150 nM | [6] 25.2 nM and 15.7 nM | [7] 554 nM and 442 nM | [8] 9.86 nM and 13 nM | PGR (gene 5241) 0.0717 µM
inactive: [9] | [10] | [11] | [12]

O=C(c1ccc(O)cc1)c1ccc(O)c(O)c1O
inactive: [1] | [2] | [3] | [4] | [5] | [6] | [7] | [8]

CN(C)CCCN1c2ccccc2Sc2ccc(C(F)(F)F)cc21
inactive: [1] | [2] | [3] | [6] | [7]
active: [4] 11.1 µM | [5] 36.2 µM | [8] 10.1 µM
